gsp antag – qHTS for Antagonists of gsp, the Etiologic Mutation Responsible for Fibrous Dysplasia/McCune-Albright Syndrome: qHTS | gsp-mutant cells, cAMP HTRF, 30 min | Potency, µM (highest dose often 76.9 µM), usual class: inhibitors | actives 0.4% (n = 340,000) | AID 624288, 2012; calls by dose curve; cell line not stated here;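 also: intracellular cAMP measured with PDE inhibitor Ro 20-1724 present during compound exposure; nearly all actives have a fitted effect of over 65% in size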
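HTRF cAMP measurement after 30 min RT detection following 30 min, 37C compound treatment alongside […] (added as 300 uM solution) in G418-selected cells seeded at 2000/well and grown 16–24 h.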
ALOX12 inh – Primary qHTS assay for inhibitors of human arachidonate 12S-lipoxygenase (ALOX12): Round 2; Polyunsaturated fatty acid lipoxygenase ALOX12 (Homo sapiens), P18054; purified 12hLO, xylenol orange hydroperoxide absorbance; Potency, µM (doses to about 108 µM), most hits filed as inhibitors; actives 1.1% (n = 580,000); AID 1671190, 2021
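Purified human 12hLO at 150 nM in 25 mM Hepes, 0.01% Triton X-100, pH 7.0, preincubated 15 min at room temperature with compound. Reaction started with 40 uM arachidonic acid, 30 min at room temperature. Hydroperoxide measured by Fe-xylenol orange, 573/405 nm absorbance ratio.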
gsp ag – qHTS for Agonist of gsp, the Etiologic Mutation Responsible for Fibrous Dysplasia/McCune-Albright Syndrome: qHTS; Potency, µM (top dose mostly 76.9 µM), hits mostly activators; actives 0.13% (n = 340,000); gsp mutant cells, cAMP HTRF, 30 min; active = well fitted activation curve with a large enough effect; inconclusive = small, poorly fitted or top-dose-only effect, or another doubt; inactive = no such curve, though single readings can be large or run the other way; cell line not stated here;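 also: phosphodiesterase inhibitor Ro 20-1724 added with compounds to block cAMP breakdown; nearly all actives have a fitted effect of over 60% in size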
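Cells in DMEM/10% FBS with G418 were pretreated with compounds in DMSO plus […] (300 uM stock) for 30 min at 37C. cAMP was measured by HTRF (cAMP-d2 plus anti-cAMP antibody-K) after 30 min at room temperature.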
FUS yeast rescue – qHTS for Suppressors of FUS Proteinopathy: Primary screen using FUS-linked yeast assay; actives 0.24% (n = 390,000); S. cerevisiae FUS-expressing, growth rescue, OD600, 24 h; Potency, µM (titrated, usually from 76.6 µM), hits mostly activators; also: nearly all actives have a fitted effect of over 55% in size
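Steps: raffinose overnight preculture; dilution to OD 0.005 in 2% galactose minimal medium; compound addition (concentration series); 24hr at 30C, 99% humidity; absorbance read at 600 nm.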
Mito fusion act – qHTS Assay for Small Molecule Inhibitors of Mitochondrial Division or Activators of Mitochondrial Fusion; S. cerevisiae fusion-defective mutant growth rescue, CellTiterGlo 48 h; AID 485298, 2010; Potency, µM (series often up to 46.1 µM), most hits filed as activators; actives 0.23% (n = 320,000); also: nearly all actives have a fitted effect of over 45% in size
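Luminescent cell viability in 1536-well qHTS format served as the measure of rescued growth in ts fusion-mutant S. cerevisiae cultured on non-fermentable YPEG for 48 hours at 37C.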
Large screens that a line does not name were inactive; ! = not active in a repeat. Sampled rows, rich in hits. Any-hit rate of the full collection: about 1.6%. Unless noted, calls follow the shape of the dose curve; as a rule, active = well fitted curve in the direction sought with a large enough effect; inconclusive = small, poorly fitted or top-dose-only effect, or another doubt; inactive = no such curve, though single readings can be large; an effect the other way counts as inactive or inconclusive.

COc1ccc(C(C)=O)cc1CN1CCC(CN(C)Cc2ccccc2)CC1	none (no result: gsp antag, gsp ag, FUS yeast rescue, Mito fusion act)
CC(C)(C)c1ccc(S(=O)(=O)N2CCC(Oc3ccc(-n4cnnn4)cc3)CC2)cc1	none (no result: gsp antag, gsp ag, Mito fusion act)
Cc1ccc2c(c1)[nH]c1c(N3CCN(Cc4ccccc4)CC3)ncnc12	gsp antag inconclusive
Cc1ccc(C(=O)O/N=C2/CC3CCC2(C)C3(C)CBr)cc1 (stereo not given)	none (no result: gsp antag, gsp ag, FUS yeast rescue, Mito fusion act)
S=C(N/N=C1\CCc2ccccc21)NC1CCCCC1	ALOX12 inh 44.7µM, FUS yeast rescue inconclusive
O=C1CC(c2c(Cl)cccc2Cl)c2c(ccc3ccccc23)N1 (stereo not given)	ALOX12 inh inconclusive (no result: gsp antag, gsp ag, Mito fusion act)
FC(F)(F)c1ccc(Cl)c(N/N=C/c2ccc(Cl)cc2Cl)c1	ALOX12 inh 40µM (no result: gsp antag, gsp ag, FUS yeast rescue, Mito fusion act)
Cc1ccccc1C(=O)c1ccccc1	none (no result: gsp antag, gsp ag, FUS yeast rescue, Mito fusion act)
Cc1cccc(N2CCN(C(=O)C3CCN(c4ncnc5c4nc4n5CCCCC4)CC3)CC2)c1C	gsp antag inconclusive, FUS yeast rescue 32µM!
CCSC1=C(C#N)C(c2ccc(OC)c(OC)c2)C2=C(CC(C)(C)CC2=O)N1 (stereo not given)	none (no result: gsp antag, gsp ag, FUS yeast rescue, Mito fusion act)
Oc1c(C=Nc2ccccc2)sc(=S)n1Cc1ccccc1	ALOX12 inh 8.9µM
CCCCCC(=O)c1c(O)cc(OC)c(Cl)c1O	none (no result: gsp antag, gsp ag, FUS yeast rescue, Mito fusion act)
Cc1ccc2nc(C3CCN(Cc4ccc(-c5cccs5)cc4)CC3)[nH]c(=O)c2c1	ALOX12 inh 35µM! (no result: gsp antag, gsp ag, FUS yeast rescue, Mito fusion act)
CC(=Nc1ccc(Cl)cc1N)c1c(O)cc(C)oc1=O	ALOX12 inh 35µM (no result: gsp antag, gsp ag, FUS yeast rescue, Mito fusion act)
COc1ccccc1CNc1nc2ccccc2nc1NS(=O)(=O)c1cccc(Cl)c1	none (no result: gsp antag, gsp ag, FUS yeast rescue, Mito fusion act)
Oc1ccc(Nc2nc(-c3ccccc3O)nc3ccccc23)cc1	gsp antag inconclusive, ALOX12 inh 28.2µM!
Cc1ccc(N=Cc2ccc[nH]2)c(O)c1	FUS yeast rescue 35µM
COc1cc(C(=O)/C=C/c2cccs2)ccc1OCC(=O)O	none (no result: gsp antag, gsp ag, FUS yeast rescue, Mito fusion act)
COc1ccc(C2(C(=O)N3c4ccccc4CC3c3noc(C4CCOCC4)n3)CC2)cc1 (stereo not given)	none (no result: gsp antag, gsp ag, FUS yeast rescue, Mito fusion act)
O=C(NC(=S)NCCC1=CCCCC1)c1ccccc1Br	ALOX12 inh 16µM
Fc1ccc(NC(=S)N/N=C/c2cccc(Br)c2)c(F)c1	none
COC(=O)C1(NC(=O)CSc2ccccc2Cl)CCCCC1	none (no result: gsp antag, gsp ag, FUS yeast rescue, Mito fusion act)
COc1cc(CNCc2ccncc2)cc(Br)c1OCc1ccccc1F	gsp antag 32µM
Cc1cc2cc(NS(=O)(=O)c3ccc(C)c(C)c3)ccc2[nH]1	ALOX12 inh 35.5µM (no result: gsp antag, gsp ag, FUS yeast rescue, Mito fusion act)
O=C(Nc1ccc(-c2noc(/C=C/c3ccccc3)n2)cc1)c1ccc(Br)o1	ALOX12 inh 28.2µM (no result: gsp antag, gsp ag, FUS yeast rescue, Mito fusion act)
CCN(CC(=O)Nc1c(F)cccc1F)C(=O)CCCN1C(=O)c2cccc3cccc(c23)C1=O	gsp ag 13µM (no result: gsp antag, Mito fusion act)
O=C(N/N=C/c1cccc(Br)c1)c1ccc(Cn2cc(Br)cn2)o1	gsp antag 35µM
COc1ccc(C2=C(O)C(=O)N(CCc3ccccc3)C2c2ccc(C(=O)O)cc2)cc1 (stereo not given)	ALOX12 inh 18µM (no result: gsp antag, gsp ag, FUS yeast rescue, Mito fusion act)
O=C(NCCNC(=O)c1cc(-c2ccccc2)nc2ccccc12)c1ccco1	none (no result: gsp antag, gsp ag, FUS yeast rescue, Mito fusion act)
O=C(NC1CCCCC1)N1CCNCC1	none
COc1cc(C(=O)/C=C/c2cc(Br)c(O)c(OC)c2)ccc1OCC(=O)O	ALOX12 inh 10µM (no result: gsp antag, gsp ag, FUS yeast rescue, Mito fusion act)
CC1(C)CC(=O)C2=C(C1)NC(=S)C(C#N)C21CCCCC1 (stereo not given)	ALOX12 inh 7.94µM
Cc1cc(/C=C2/C(=N)N3C(=NC2=O)SN=C3S(C)(=O)=O)c(C)n1-c1ccc(F)cc1	ALOX12 inh inconclusive
COc1cc(CC2C(=O)Nc3ccccc32)cc(C)c1O (stereo not given)	none
Cc1ccc(S(=O)(=O)N(C(=O)c2ccco2)c2cc3sc(=O)oc3c3ccccc23)cc1	ALOX12 inh 28µM (no result: FUS yeast rescue)
CCOc1ccc(-n2c(C)cc(/C=C3/C(=N)N4C(=NC3=O)SN=C4S(C)(=O)=O)c2C)cc1	gsp antag 31.6µM, ALOX12 inh 35.5µM

Screening results as filed in PubChem BioAssay.
